# Screens deposited in PubChem by several laboratories.
# Shown are actives, neighbours in structure and some others; about 3.9% of the full set was active somewhere.
# AHR activator: AHR activators, primary screen, cell-based, luminescence, luciferase reporter, human | 320,000 tested, 2.5% active | activation, % at 5 µM | AHR-responsive luciferase reporter cells | Aryl hydrocarbon receptor (Homo sapiens), P35869; in the data active = activation above about 47%;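 also: 0% = vehicle wells and 100% = reference agonist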
# PLCg1 inh: PLC-gamma1 enzyme inhibitors, primary screen, biochemical, fluorescence, purified enzyme; 1-phosphatidylinositol 4,5-bisphosphate phosphodiesterase gamma-1 (Homo sapiens), P19174; fluorogenic substrate; inhibition, % at 12.2 µM; 370,000 tested, 0.84% active; in the data active = inhibition above about 9.5%
# CR mimetic SO: reduction of superoxide in aged yeast, primary screen, HTS | S. cerevisiae aged cells, superoxide DHE fluorescence; active compounds read low | superoxide response (% of plate mean), % at 10 µM | 330,000 tested, 0.18% active | AID 2690, 2010;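 active = superoxide response under a set limit, about three screen SD below normal, cut at about 65% in these data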;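 also: yeast aged for seven days with compound at 30 °C before DHE staining; 100% = average MFI of all compound-treated wells on the plate with controls excluded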
# PLC-beta3 inh: human PLC-beta3 inhibitors, primary screen, biochemical, fluorescence. 1-phosphatidylinositol 4,5-bisphosphate phosphodiesterase beta-3 (Homo sapiens), Q01970. Purified PLC-beta3, fluorogenic substrate. inhibition, % at 12.2 µM. 370,000 tested, 0.18% active. AID 720704, 2013; in the data active = inhibition above about 11%;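 also: 0% = median of compound wells on plate and 100% = full blocker control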
# sPLA2-III inh: human group III sPLA2 inhibitors, primary screen, biochemical, QFRET, BODIPY PC-A2 liposome substrate. QFRET BODIPY PC-A2 liposome hydrolysis, fluorescence. inhibition, % at 12.2 µM. 370,000 tested, 0.56% active. AID 743126, 2013;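 active = inhibition above mean plus 3 SD of compounds lying within the high and low control bounds, cut at about 19% in these data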;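 also: 0% = median of test compound wells and 100% = no enzyme DMSO wells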
# HIF activator: HIF pathway transcriptional activators, primary screen, cell-based, U2OS HRE-luciferase, luminescence | U2OS HRE-luciferase reporter; normalized: DMSO 0%, desferrioxamine 100% | 300,000 tested, 0.32% active | AID 1910, 2009 | activation, % at 7.5 µM (by protocol);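 active = mean activation of at least 10% of the iron chelator positive control signal, with at least half of replicates also reaching 10%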
# An asterisk follows results filed as active; · = not tested or not shown.
SMILES,AHR activator,PLCg1 inh,CR mimetic SO,PLC-beta3 inh,sPLA2-III inh,HIF activator
C/C(=N\Nc1ccccn1)c1ccc(Br)s1,70*,2,93,-2,14,2
Cc1cc(C(=O)N/N=C/c2c3ccccc3cc3ccccc23)n[nH]1,98*,-26,110,-48,-3,1
COc1ccc(Cc2nnc(SCC(=O)Nc3ccccc3C)n(N)c2=O)cc1,1,-1,95,-4,-10,-36
C[C@@]12C(=O)OC(=O)[C@]1(C)C1CCC2O1,-12,6,51*,2,1,·
COC(=O)C1CN(C(=O)COc2cccc(C)c2C)c2ccccc2O1 (stereo not given),18,2,137,-5,5,-1
O=C(OCc1cn(Cc2ccc(F)cc2F)nn1)N1CCOCC1,·,-1,·,0,6,·
CC(C)(C)OC(=O)N1CCC[C@@H]1C(=O)N1CCC[C@H]1C(=O)NCc1ccccc1,·,0,·,3,2,·
Cc1ccccc1/C=N/N1CCN(c2ccccc2)CC1,73*,3,98,5,0,1
CCc1cc2c(=O)oc(-c3ccc(Br)cc3)nc2s1,·,-6,·,-15,5,0
COc1ccccc1N(CC(=O)NC1CCCCC1)S(C)(=O)=O,3,5,119,5,18,94*
O=C(Nc1ccc(Cl)cc1)Nc1ccccn1,50*,3,96,-5,3,3
c1cncc(Nc2nc(-c3cccnc3)cs2)c1,50*,0,84,1,3,1
Cc1cc(NS(=O)(=O)c2ccc(NC(=O)CSc3nnc(-c4ccncc4)n3Cc3ccco3)cc2)nc(C)n1,·,-4,·,-12,1,·
C=CCn1c(SCC(=O)Nc2ccccc2OCC)nnc1-c1ccc(C(C)(C)C)cc1,·,2,·,-1,-2,·
CC(=O)c1cc(-c2ccccc2)n(CC(=O)NCc2ccc(F)cc2)c1C,·,-5,·,0,0,·
CC(=O)N1SC(N)=NC1c1ccccc1 (stereo not given),1,2,90,2,10,-1
CC(C)Oc1ccccc1/C=N/Nc1ccccc1[N+](=O)[O-],55*,0,100,2,4,0
CCOc1cccc(-c2c(C(=O)N/N=C(\C)c3ccccn3)nnn2-c2nonc2N)c1,0,0,102,-4,-10,16*
Cc1ccc(F)cc1C(=O)N1CCCC(c2nc(-c3cccs3)no2)C1 (stereo not given),·,0,·,4,-4,·
[O-]/C(=C(\C(=S)Nc1cccc2ccccc12)[n+]1ccccc1)c1ccc(Cl)s1,73*,-19,99,-26,7,0
CN(C)c1ccc(N=C/C=C2\N(C)c3ccccc3C2(C)C)cc1,150*,-3,104,-7,15,1
Cc1ccc(S(=O)(=O)NC[C@@H]2C[C@H](c3ccccc3)ON2S(=O)(=O)c2ccc(C)cc2)cc1,·,-1,·,-3,-22,·
COc1ccc(CN2CCN(S(=O)(=O)c3ccccc3)CC2)c(OC)c1,52*,-1,94,3,-5,0
CCC(C)[C@H](NC(=O)[C@@H]1Cc2ccccc2CN1)C(=O)NCc1ccc(OC)cc1 (stereo not given in full),0,4,131,6,3,0
CCNC(=S)N1CCN(CCN2C(=O)c3cccc4cccc(c34)C2=O)CC1,-2,0,90,-2,2,0
SMILES,AHR activator,PLCg1 inh,CR mimetic SO,PLC-beta3 inh,sPLA2-III inh,HIF activator
C[C@@H](NC(=O)c1ccc(C#Cc2cccc(F)c2)cn1)C(C)(C)O,·,-6,·,-13,7,·
COc1ccccc1C(=O)NCCC(=O)NCC1COc2ccccc2O1 (stereo not given),0,-1,125,-3,0,·
O=C(Nc1ccc(Cl)c(Cl)c1)NC1CCS(=O)(=O)C1 (stereo not given),4,0,96,-7,-1,0
Cc1ccc(-n2nc(C)c(NC(=O)CCl)c2C)cc1C,52*,0,76,-3,2,0
NS(=O)(=O)c1ccc(NC(=O)COC(=O)Cn2cnc3ccccc3c2=O)cc1,0,0,107,3,17,·
Cc1nn(C)c(Oc2ccccc2)c1CCNC(=O)CC(C)C,3,5,91,2,5,0
Cc1cc(C)n(C(N)=NC(=O)c2ccccc2)n1,·,-2,·,-10,8,·
